Consider eight sequences from PMC7862700, “An all-to-all approach to the identification of sequence-specific readers for epigenetic DNA modifications on cytosine”.

Common to all, as to assay: DAPPL (digital affinity profiling via proximity ligation, sequencing); 10 mM Tris-HCl pH 7.5, 50 mM NaCl, 1 mM DTT, 4% glycerol, room temperature, 30 min; GST-TFs on glutathione beads, 16-mer random dsDNA library, 0.1% formaldehyde crosslink after washing; high values mean tight binding
The target in one assay is HSF1 (Homo sapiens, UniProt Q00613 1-529). The conditions noted are these: protein: recombinant; tags: N-terminal GST; chain copies: 3; dsDNA, one strand shown. In short, it runs like this:
(§1)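 Binding signal is defined as a hexamer's read frequency for one factor over its frequency for the tag-only sample. To obtain reads, GST-fused human transcription factors were expressed in yeast, captured on glutathione beads, barcoded with DNA and pooled with that sample. Pools met 200 nmole of a 16-mer random double-stranded DNA library in Tris/NaCl/DTT/glycerol buffer for 30 min at room temperature before washing, 0.1% formaldehyde crosslinking, proximity ligation (BsaI/T4 ligase, 1 h, 37 °C), PCR and Illumina NextSeq500 sequencing.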

In a further assay the target is CRX (Homo sapiens, UniProt O43186 1-299). The conditions noted are these: protein: recombinant; tags: N-terminal GST; dsDNA, one strand shown. The method in brief:
as §1

The next assay deals with T1, ETV7 (Homo sapiens, UniProt Q9Y603 1-341).
T1 sequence: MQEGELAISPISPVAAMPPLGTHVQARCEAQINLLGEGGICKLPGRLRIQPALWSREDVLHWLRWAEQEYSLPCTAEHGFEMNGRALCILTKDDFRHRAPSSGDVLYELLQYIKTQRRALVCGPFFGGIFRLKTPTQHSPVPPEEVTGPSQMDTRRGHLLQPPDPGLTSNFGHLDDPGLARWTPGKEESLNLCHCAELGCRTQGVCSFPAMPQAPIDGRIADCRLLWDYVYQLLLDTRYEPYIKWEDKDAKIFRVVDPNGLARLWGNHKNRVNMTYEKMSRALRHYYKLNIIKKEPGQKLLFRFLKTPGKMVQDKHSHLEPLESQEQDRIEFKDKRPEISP
The conditions noted are these: protein: recombinant; tags: N-terminal GST; dsDNA, one strand shown. The method in brief: as §1

For a further assay, the target named is T2, ERF (Homo sapiens, UniProt P50548 1-548).
T2 sequence: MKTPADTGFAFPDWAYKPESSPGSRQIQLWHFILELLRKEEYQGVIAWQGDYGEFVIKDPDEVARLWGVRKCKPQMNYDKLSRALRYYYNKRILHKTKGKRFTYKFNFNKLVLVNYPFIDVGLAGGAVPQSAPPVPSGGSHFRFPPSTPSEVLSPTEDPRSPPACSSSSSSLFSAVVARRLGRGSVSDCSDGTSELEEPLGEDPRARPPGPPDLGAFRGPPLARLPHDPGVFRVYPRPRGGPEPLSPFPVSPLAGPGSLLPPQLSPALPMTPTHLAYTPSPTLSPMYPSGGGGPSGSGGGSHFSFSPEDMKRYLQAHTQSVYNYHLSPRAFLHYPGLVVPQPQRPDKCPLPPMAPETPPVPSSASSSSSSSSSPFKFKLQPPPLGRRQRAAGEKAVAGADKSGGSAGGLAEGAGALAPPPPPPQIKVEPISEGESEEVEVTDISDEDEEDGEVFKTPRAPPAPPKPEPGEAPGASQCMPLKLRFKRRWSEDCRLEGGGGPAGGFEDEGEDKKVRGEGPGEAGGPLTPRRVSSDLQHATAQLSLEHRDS
The conditions noted are these: protein: recombinant; tags: N-terminal GST; dsDNA, one strand shown. The method in brief: as §1

Sequence of CRX (O43186 whole entry): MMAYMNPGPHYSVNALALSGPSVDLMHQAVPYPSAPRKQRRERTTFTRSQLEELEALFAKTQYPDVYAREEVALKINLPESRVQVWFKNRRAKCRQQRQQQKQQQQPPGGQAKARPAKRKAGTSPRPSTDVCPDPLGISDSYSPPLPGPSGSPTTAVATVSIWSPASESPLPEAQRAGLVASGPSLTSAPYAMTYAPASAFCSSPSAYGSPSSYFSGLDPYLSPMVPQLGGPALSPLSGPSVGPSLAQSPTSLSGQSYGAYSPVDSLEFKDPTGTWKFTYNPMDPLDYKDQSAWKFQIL
Sequence of HSF1 (Q00613 whole entry, the tested form may be a part): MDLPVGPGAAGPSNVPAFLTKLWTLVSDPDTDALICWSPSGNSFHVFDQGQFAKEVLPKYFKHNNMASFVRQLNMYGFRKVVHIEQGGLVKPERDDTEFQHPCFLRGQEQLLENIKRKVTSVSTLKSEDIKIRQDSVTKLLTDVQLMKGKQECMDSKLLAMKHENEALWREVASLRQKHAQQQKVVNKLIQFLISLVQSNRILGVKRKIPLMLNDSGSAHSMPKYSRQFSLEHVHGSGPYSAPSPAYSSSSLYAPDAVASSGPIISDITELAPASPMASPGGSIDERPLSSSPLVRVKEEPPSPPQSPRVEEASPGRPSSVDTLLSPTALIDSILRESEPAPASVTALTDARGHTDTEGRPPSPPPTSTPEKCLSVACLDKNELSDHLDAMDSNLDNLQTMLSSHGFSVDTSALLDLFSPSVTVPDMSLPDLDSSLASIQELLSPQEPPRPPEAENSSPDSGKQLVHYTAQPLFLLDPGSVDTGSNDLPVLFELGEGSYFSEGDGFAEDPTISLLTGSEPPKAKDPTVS

Regarding GGGATT, the binding signal in the assay with HSF1 was 1.75 fold enrichment (6-mer frequency, TF over GST control); in the assay with CRX, 2.71 fold enrichment (6-mer frequency, TF over GST control).
As to GAAGAT, the binding signal with HSF1 was 1.24 fold enrichment (6-mer frequency, TF over GST control); with CRX, 1.12 fold enrichment (6-mer frequency, TF over GST control); with ETV7, 1 fold enrichment (6-mer frequency, TF over GST control).
In the case of GACTAA, the binding signal is 1.13 fold enrichment (6-mer frequency, TF over GST control) with HSF1 and 1.44 fold enrichment (6-mer frequency, TF over GST control) in the assay with CRX.
CCAAGA: the binding signal in the assay with HSF1 is 1.03 fold enrichment (6-mer frequency, TF over GST control); with ERF, 1.01 fold enrichment (6-mer frequency, TF over GST control).
As for GCGAAC, the binding signal with HSF1 is 1.03 fold enrichment (6-mer frequency, TF over GST control); in the assay with ERF, 1.05 fold enrichment (6-mer frequency, TF over GST control); with ETV7, 1.04 fold enrichment (6-mer frequency, TF over GST control).
GGATCA: the binding signal is 1.1 fold enrichment (6-mer frequency, TF over GST control) with HSF1 and 1.53 fold enrichment (6-mer frequency, TF over GST control) with CRX.
Take TAGAGA: the binding signal with HSF1 was 1.3 fold enrichment (6-mer frequency, TF over GST control); with CRX, 1.15 fold enrichment (6-mer frequency, TF over GST control).
As to TTAGTC, the binding signal with HSF1 is 1.17 fold enrichment (6-mer frequency, TF over GST control); in the assay with CRX, 1.57 fold enrichment (6-mer frequency, TF over GST control).
